# Screens from PubChem.
# PLK1 PBD inh = qHTS for Inhibitors of PLK1-PDB (polo-like kinase 1 - polo-box domain): Primary Screen | Plk1 PBD binding of FITC phosphopeptide, fluorescence polarization | Potency, µM, for inactives: max response, negative = inhibition, most hits filed as inhibitors | 2.8% of 360,000 active | AID 720504, 2013; also: series mostly up to about 57 µM; % is scaled to controls: 0 for no effect and ±100 for the full control effect; nearly all actives have a fitted effect of over 65% in size
# PKM2 act = qHTS Assay for Activators of Human Muscle isoform 2 Pyruvate Kinase. Pyruvate kinase PKM (Homo sapiens), P14618. purified PKM2, Kinase-Glo ATP luminescence, activation; response scale: 0% is enzyme alone, no compound. Potency, µM (titrated, usually from 57.5 µM), inactives show at the highest dose activation, usual class: activators. 0.34% of 260,000 active; also: % is scaled to controls: 0 for no effect and ±100 for the full control effect; nearly all actives have a fitted effect of over 55% in size
#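 ATP formation by purified human PK-M2, quantified via coupled luciferase luminescence after 1 h at room temperature with 0.1 mM ADP and 0.5 mM PEP final.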
# GLS inh = qHTS for Inhibitors of Glutaminase (GLS). Glutaminase kidney isoform, mitochondrial (Homo sapiens), O94925. GLS enzymatic activity, qHTS titration. Potency, µM (doses to about 45.5 µM), for the others: top-dose activity change, negative = inhibition, usual class: inhibitors. 0.21% of 410,000 active. AID 624170, 2012; also: % is scaled to controls: 0 for no effect and ±100 for the full control effect
#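 Two-point fluorescence kinetic (t0, 30 min RT) for hKGA; glutamate detected via glutamate oxidase–HRP–Amplex Red. Substrate: 1 mM L-glutamine solution; buffer 45 mM KH2PO4, pH 8.2.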
# VDR inh = Inhibitors of the vitamin D receptor (VDR): qHTS; Potency, µM, without a hit: max response, negative = inhibition, actives largely listed as inhibitors; VDR-SRC2-3 peptide fluorescence polarization, 2 h; Vitamin D3 receptor (Homo sapiens), P11473; 0.93% of 400,000 active; AID 504847, 2011; also: % is scaled to controls: 0 for no effect and ±100 for the full control effect
# Target sequence (P11473 whole entry, looked up): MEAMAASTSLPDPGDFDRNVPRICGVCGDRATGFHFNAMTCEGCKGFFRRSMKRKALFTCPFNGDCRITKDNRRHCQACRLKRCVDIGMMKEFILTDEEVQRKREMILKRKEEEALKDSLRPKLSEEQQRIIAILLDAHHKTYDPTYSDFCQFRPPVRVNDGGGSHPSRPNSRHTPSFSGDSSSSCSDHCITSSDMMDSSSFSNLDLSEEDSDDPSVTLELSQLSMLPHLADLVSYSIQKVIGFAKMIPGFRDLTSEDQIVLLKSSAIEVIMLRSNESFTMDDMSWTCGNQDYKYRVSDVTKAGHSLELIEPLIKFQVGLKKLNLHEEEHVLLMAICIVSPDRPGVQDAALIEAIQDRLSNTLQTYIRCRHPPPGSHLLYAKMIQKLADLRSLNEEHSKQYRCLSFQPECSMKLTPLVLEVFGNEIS
#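 Fluorescence polarization assay measuring small-molecule disruption of VDR binding to the coregulator peptide SRC2-3. Compounds were pin-transferred (23 nl) into the reagent mix and incubated 2 h at room temperature before reading.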
# KAT2A inh = qHTS Assay for Inhibitors of GCN5L2. Histone acetyltransferase KAT2A (Homo sapiens), Q92830. GCN5L2 HAT assay, ThioGlo1 CoA-SH fluorescence. Potency, µM (doses to about 58.9 µM), for the others: at the top dose activity change, negative = inhibition, most hits filed as inhibitors. 0.21% of 390,000 active. AID 504327, 2011; also: % is scaled to controls: 0 for no effect and ±100 for the full control effect
#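 Fluorescence readout, Ex340nm/Em540nm: ThioGlo1 (50uM final) reacts with free CoA thiol released as 20nM GCN5L2 acetylates H3(1-25) peptide (75uM) using acetyl-CoA (70uM). Compound and enzyme sat 15 min beforehand; 20 min room-temperature reaction.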
# Mito fusion yeast = qHTS Assay for Small Molecule Inhibitors of Mitochondrial Division or Activators of Mitochondrial Fusion. S. cerevisiae fusion-defective mutant growth rescue, CellTiterGlo 48 h. Potency, µM (series often up to 46.1 µM), without a hit: at the top dose growth rescue (activation), hits mostly activators. 0.23% of 320,000 active; also: % of control where 0% means no effect; nearly all actives have a fitted effect of over 45% in size
#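 Read-out: ATP-based luminescence (CellTiterGlo, 10 min ambient) reporting growth of fusion-defective ts yeast after 48 hours at 37C on glycerol/ethanol YPEG medium in the presence of compound.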
# * hit, by the source's call; ? = inconclusive; . = no result shown; ! = not confirmed by another sample; [ ] = dose if it differs, or a comment. Only some compounds are listed: those with a hit (about 3.4% of all), similar ones and a draw of the others. Calls follow the shape of the dose curve; as a rule, active = well fitted curve in the direction sought with a large enough effect; inconclusive = small, poorly fitted or top-dose-only effect, or another doubt; inactive = no such curve, though single readings can be large; an effect the other way counts as inactive or inconclusive. Potency is read from the fitted curve at half-maximal effect.
SMILES,PLK1 PBD inh,PKM2 act,GLS inh,VDR inh,KAT2A inh,Mito fusion yeast
CC1(C)Cc2c(C#N)c(NCC3CCCO3)nc(-c3ccco3)c2CO1 (stereo unspecified),-10%,13%,-2%,0%,-8%,19%
N#CC1=C(Nc2ccccc2Cl)SC(c2ccncc2)NC1=O (stereo unspecified),27µM*,.,5%,.,.,.
CCCCC1Cc2[nH]c(=S)[nH]c(=O)c2C(c2ccc(Cl)cc2)O1 (stereo unspecified),-27%,.,0%,.,.,.
Cc1ccc(-c2cc(-c3ccccc3Cl)c(C#N)c(N)n2)o1,?,?,30%,-9%,?,?
CC[C@@]1(O)C(=O)OCc2c1cc1n(c2=O)Cc2cc3c(N)cccc3nc2-1,-19%,17%,-23%,-8%,-2%,5%
COc1ccc(Cl)cc1NC(=O)C/C(C)=N/NC(=O)CC#N,27µM*,3%,19%,-21%,-1%,9%
CC(C)C[C@H](NC(=O)C1CCN(S(=O)(=O)c2ccccc2)CC1)C(=O)NCc1ccncc1,?,.,-3%,-6%,-4%,2%
Fc1ccc(-c2csc(N3CCSCC3)n2)cc1,-2%,1%,-1%,-9%,-8%,1%
Cc1cccc(CS(=O)(=O)Cc2ccc(C(=O)NCCc3ccccc3)o2)c1,27µM*,.,12%,-18%,-1%,2%
O=C(CCNC(=O)Cn1cnc2ccccc2c1=O)NCCC1=CCCCC1,27µM*,-7%,-3%,-10%,-10%,-3%
Cc1cc(NS(=O)(=O)c2ccc(NC(=O)CSc3nc4sc(C)c(C)c4c(=O)[nH]3)cc2)no1,-19%,-3%,6%,-16%,14µM*,?
COc1ccc(CCNC(=O)Cc2ccc(OC)c(OC)c2)cc1OC,-11%,1%,4%,13%,-4%,0%
N#CC1=C2SCN(Cc3ccco3)CN2C(=O)CC1c1ccc(Cl)cc1 (stereo unspecified),27µM*,0%,-15%,?,-17%,17%
Cc1nn(C2CCS(=O)(=O)C2)c(C)c1C=O (stereo unspecified),3.4µM*,-22%,?,?,-3%,-7%
O=S(=O)(c1ccccc1)N1N=C(c2cccs2)CC1c1ccc(F)cc1 (stereo unspecified),21µM*,-13%,3%,-4%,-12%,23%
COc1cc(C/C=C\c2ccccc2)c(OC)cc1O,.,.,.,45µM*,.,.
C[C@H](NC(=O)N1CCn2c1nc1ccccc12)C(=O)N1CCCCC1,8.4µM*,1%[0.46 µM],?,?,1%,8%
CCN(CC)S(=O)(=O)c1ccc(O)c(NC(=O)COc2ccc(S(=O)(=O)N3CCOCC3)cc2)c1,24µM*,.,7%,?,.,.
O=C(Nc1ccc(F)c(Cl)c1)c1cccnc1,21µM*,-3%,-21%,?,1%,0%
COc1ccc(OC)c(S(=O)(=O)N(C(C)=O)c2ccc3oc(=O)sc3c2)c1,2%,6%,-9%,-15%,-18%,-4%
CCCCC[C@@H](/C=C/C1C(=O)C=C[C@H]1C/C=C\CCCC(=O)O)OC(C)=O (stereo partly specified),?,.,-2%,79µM*,.,.
Cc1nc2c(C(=O)NCCC(C)C)c[nH]n2c(=O)c1Cc1ccccc1F,21µM*,0%,3%,-6%,-9%,-9%
N#CCCCSc1nnnn1-c1cc(C(F)(F)F)cc(C(F)(F)F)c1,.,.,.,3%,.,.
CCOCCn1c(SCCCc2ccccc2)nc2c1c(=O)[nH]c(=O)n2C,?,4%,1%,6%,0%,22%
O=C(CSc1ncccc1C(=O)O)NC1CCCCCCC1,27µM*,-2%,-4%,-26%,-2%,-5%
SMILES,PLK1 PBD inh,PKM2 act,GLS inh,VDR inh,KAT2A inh,Mito fusion yeast
Cc1cccc(N2CCN(S(=O)(=O)c3ccc4c(c3)NC(=O)C(C)S4)CC2)c1C (stereo unspecified),-10%,.,0%,0%,-9%,11µM*
CN(CC(=O)Nc1ccccc1Cl)C(=O)Cn1cc(C(F)(F)F)cc(Cl)c1=O,-16%,.,1%,-7%,4%,-7%
CCC(C)(C)C(=O)O[C@@H]1C[C@@H](C)C=C2C=C[C@H](C)[C@H](CC[C@@H]3C[C@@H](O)CC(=O)O3)[C@H]21,.,.,.,-7%,-26%,.
CN1CCN(C(=O)/C=C/c2ccc([N+](=O)[O-])o2)CC1,4%,1%,-1%,-7%,-5%,-6%
Cc1nc2c3cccnc3nn2c(C)c1CCC(=O)NCc1ccccc1,.,.,10%,-7%,-3%,.
O=C(OCCN1C(=O)c2cccc3c(N4CCOCC4)ccc(c23)C1=O)c1ccc(Cl)cc1Cl,19µM*,-1%,?,7%,-7%,-5%
COc1ccc(Nc2cc(C(=O)NCCCN3CCN(c4ccc(OC)cc4)CC3)c3ccccc3n2)cc1,.,.,33%,14%,-5%,.
Cc1ccc(C(=O)Nc2ccc(S(=O)(=O)O)c3cc(S(=O)(=O)O)cc(S(=O)(=O)O)c23)cc1NC(=O)c1cccc(NC(=O)Nc2cccc(C(=O)Nc3cc(C(=O)Nc4ccc(S(=O)(=O)O)c5cc(S(=O)(=O)O)cc(S(=O)(=O)O)c45)ccc3C)c2)c1,.,.,8.9µM*,22µM*,?,16µM*
O=C(O)CCCN1C(=O)C(=O)/C(=C(/O)c2ccccc2)C1/C=C/c1ccccc1 (stereo unspecified),13µM*,3%,?,?,-7%,-1%
CCOC(=O)c1c(NC(=O)COc2ncnc3ccccc23)sc(C)c1C,-6%,-4%,10%,20%,0%,-2%
Cn1c(=S)n(C)c2ccccc21,-1%,6%,2%,6%,1%,3%
O=C(O)c1ccc2c(c1)C1C=CCC1C(c1cc3c(cc1Br)OCO3)N2 (stereo unspecified),?,1%,15%,?,-5%,11µM*
COCCCNc1c2c3c(cccc3[nH]c1=O)C(=O)c1ccccc1-2,0.38µM*,7%,18%,-9%,?,0%
COCCn1nnnc1C(c1cccs1)N1CCN2CCCC2C1 (stereo unspecified),19µM*,8%,4%,-5%,0%,6%
COC(=O)C1[C@@H](OC)C(OC(=O)COc2ccc(OC)cc2)C[C@@H]2CN3CCc4c([nH]c5cc(OC)ccc45)[C@H]3C[C@H]12 (stereo partly specified),.,.,-3%,-4%,-6%,.
CN(C)c1ccc(N2C(=O)CSC2=S)cc1,-14%,-3%,27%,89µM*,1%,0%
N/C(=N\N=C\c1ccc(Cl)cc1)N/N=C/c1ccc(Cl)cc1,.,.,24%,?,-10%,.
COCCNC(=O)c1onc(CSc2ccccn2)c1C(=O)NCCOC,-17%,.,0%,-13%,.,.
CCC1CC=CC2C1C(=O)N(Cc1ccccc1)C2c1ccoc1 (stereo unspecified),.,.,.,79µM*,.,.
O=C(COc1ccccc1)NC(NC(=S)Nc1ccccc1C(=O)O)C(Cl)(Cl)Cl (stereo unspecified),27µM*,-1%,-5%,?,-2%,2%
Cc1ccc(S(=O)(=O)N2CCOCC2)cc1NC(=O)COc1ccc(C(=O)c2ccccc2)cc1,-8%,.,6%,89µM*,-3%,-4%
CCOc1cccc(-c2c(C(=O)N/N=C/c3ccoc3)nnn2-c2nonc2N)c1,30µM*,.,?,?,1%,0%
